Values joined by “and” are separate entries in the source; they are usually repeats but may differ in a detail not shown here. Identical values can stand only once. Results filed as inconclusive are left out. Active and inactive are the calls of the source. The calls were made as follows: active = hit-call score of the fitted dose curve at least 0.9, where 1 is the maximum; inconclusive = response in the unintended direction; inactive = score below 0.9.
molecular target: human Phosphodiesterase 10 (PDE10), PDE10A (gene 10846) (UniProt Q9Y233); assay: NVS_ENZ_hPDE10: NovaScreen (NVS) Enzymatic Assay for human Phosphodiesterase 10 (PDE10) (AID 2283195)
In short: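 Fluorescence/mobility-shift readout of PDE10A enzyme activity, taken 1 h post-dosing. Primary screen in duplicate at 25 uM; actives (e.g. ≥30% inhibition) retested as singleton concentration-response, top concentration 50 uM.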

human Phosphodiesterase 10 (PDE10), PDE10A (gene 10846), sequence (Q9Y233 whole entry, looked up): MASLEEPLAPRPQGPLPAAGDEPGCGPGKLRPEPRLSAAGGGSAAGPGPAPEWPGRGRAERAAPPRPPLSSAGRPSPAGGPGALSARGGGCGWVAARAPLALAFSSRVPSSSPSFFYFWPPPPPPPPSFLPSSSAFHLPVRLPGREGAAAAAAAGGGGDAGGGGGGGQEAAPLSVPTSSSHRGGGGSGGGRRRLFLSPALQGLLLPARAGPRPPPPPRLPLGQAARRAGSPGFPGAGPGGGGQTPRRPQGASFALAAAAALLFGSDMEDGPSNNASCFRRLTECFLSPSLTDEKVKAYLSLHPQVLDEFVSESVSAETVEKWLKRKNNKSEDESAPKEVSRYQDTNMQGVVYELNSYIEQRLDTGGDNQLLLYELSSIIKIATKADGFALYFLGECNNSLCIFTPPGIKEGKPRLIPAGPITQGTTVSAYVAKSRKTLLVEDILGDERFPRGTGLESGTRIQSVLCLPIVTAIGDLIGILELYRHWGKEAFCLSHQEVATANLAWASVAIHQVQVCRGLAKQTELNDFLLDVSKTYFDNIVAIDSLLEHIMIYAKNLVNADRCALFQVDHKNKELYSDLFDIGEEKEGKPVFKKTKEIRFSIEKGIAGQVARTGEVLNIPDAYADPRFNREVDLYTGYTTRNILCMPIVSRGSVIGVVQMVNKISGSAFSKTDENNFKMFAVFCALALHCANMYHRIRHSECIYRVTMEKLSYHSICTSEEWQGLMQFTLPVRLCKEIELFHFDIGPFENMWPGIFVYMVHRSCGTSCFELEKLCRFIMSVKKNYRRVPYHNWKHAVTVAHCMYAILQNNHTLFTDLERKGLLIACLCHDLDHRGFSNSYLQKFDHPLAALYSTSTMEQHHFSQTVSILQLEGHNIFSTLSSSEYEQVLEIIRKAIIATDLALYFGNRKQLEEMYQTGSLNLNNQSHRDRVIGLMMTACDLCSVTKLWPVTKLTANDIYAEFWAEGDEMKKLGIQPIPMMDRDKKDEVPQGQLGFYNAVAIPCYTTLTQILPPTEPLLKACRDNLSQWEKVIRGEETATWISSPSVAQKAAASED

Compound	AC50
CN1C(=O)N(c2ccccc2Br)Cc2cnc(Nc3ccc4c(c3)OCC(CO)O4)nc21 (stereo not drawn)	1.09 µM (active)
CCN(CC)C(=O)c1cc(S(=O)(=O)Cc2ccccc2)c(N2CCC(c3ccccc3)CC2)cc1N(CC)CCN(C)C	16 µM (active)
COc1cc(C(=O)NC2CCN(C)CC2)ccc1Nc1ncc2c(n1)N(C1CCCC1)CC(F)(F)C(=O)N2C	3.76 µM (active)
O=C(O)Cc1cc(I)c(Oc2ccc(O)c(I)c2)c(I)c1	3.32 µM (active)

molecular target: human Phosphoinositide 3-kinase alpha (PI3Ka), PIK3CA (gene 5290) (UniProt P42336); assay: NVS_ENZ_hPI3Ka: NovaScreen (NVS) Enzymatic Assay for human Phosphoinositide 3-kinase alpha (PI3Ka) (AID 2283196)
In short: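 Fluorescence/mobility-shift readout of substrate conversion by recombinant enzyme, 1 h post-dosing. Primary screen in duplicate at 25 uM; actives (e.g. ≥30% inhibition) retested in singleton concentration-response, top concentration 50 uM.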

human Phosphoinositide 3-kinase alpha (PI3Ka), PIK3CA (gene 5290), sequence (P42336 whole entry, looked up): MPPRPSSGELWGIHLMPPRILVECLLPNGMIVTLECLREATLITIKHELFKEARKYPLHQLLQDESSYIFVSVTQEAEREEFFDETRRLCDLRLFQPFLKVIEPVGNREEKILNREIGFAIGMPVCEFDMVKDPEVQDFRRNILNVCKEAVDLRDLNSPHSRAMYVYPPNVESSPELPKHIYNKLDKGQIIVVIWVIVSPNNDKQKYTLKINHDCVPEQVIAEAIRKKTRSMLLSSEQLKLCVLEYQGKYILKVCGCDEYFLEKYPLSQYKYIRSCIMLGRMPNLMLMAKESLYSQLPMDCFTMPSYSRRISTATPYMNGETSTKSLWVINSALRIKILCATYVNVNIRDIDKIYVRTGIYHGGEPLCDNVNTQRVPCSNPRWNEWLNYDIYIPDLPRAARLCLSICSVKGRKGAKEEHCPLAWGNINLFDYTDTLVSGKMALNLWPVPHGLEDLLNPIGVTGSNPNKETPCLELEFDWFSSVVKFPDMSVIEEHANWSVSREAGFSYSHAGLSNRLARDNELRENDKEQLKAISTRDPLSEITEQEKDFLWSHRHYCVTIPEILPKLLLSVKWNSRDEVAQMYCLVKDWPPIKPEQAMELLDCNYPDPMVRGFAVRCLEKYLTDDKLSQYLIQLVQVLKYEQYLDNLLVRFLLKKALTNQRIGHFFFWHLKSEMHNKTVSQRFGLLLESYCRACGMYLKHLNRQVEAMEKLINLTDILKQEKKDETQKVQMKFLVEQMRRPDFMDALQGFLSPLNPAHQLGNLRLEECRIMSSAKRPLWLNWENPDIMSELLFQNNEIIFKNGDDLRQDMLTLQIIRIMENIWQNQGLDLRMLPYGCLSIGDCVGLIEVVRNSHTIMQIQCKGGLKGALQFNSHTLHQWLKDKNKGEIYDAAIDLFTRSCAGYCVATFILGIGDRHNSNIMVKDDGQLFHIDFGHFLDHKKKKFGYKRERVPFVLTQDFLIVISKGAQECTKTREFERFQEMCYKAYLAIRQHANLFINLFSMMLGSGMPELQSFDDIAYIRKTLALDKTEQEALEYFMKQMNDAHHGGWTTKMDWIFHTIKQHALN

Compound	outcome	AC50
CCCCCCCCOC(=O)c1cc(O)c(O)c(O)c1	inactive	
CCCCCCCCN(C)CCCCCCCC	inactive	
CC/C(=C(/CC)c1ccc(O)cc1)c1ccc(O)cc1		40 µM (active) and 17.3 µM (active) and 27.8 µM (active)
O=C1O[C@H]([C@@H](O)CO)C(O)=C1O	inactive	

Reference: PubChem BioAssay (EPA / NIEHS)
